For 86 compounds, inhibition results are on record in PubChem BioAssay AID485270 (The Scripps Research Institute Molecular Screening Center, 2010).

Molecules are shown by their SMILES. Among all 330,000 compounds or so, about 5,800 (1.8%) were called active. Only a selection was taken, and actives are over-represented in it overall. A number with no mark means an inactive call. No stated cut-off is given here; in the data, active means inhibition mostly above about 38% (no sharp cut-off); inactive means mostly below about 40%.

The target of the experiment is Orexin/Hypocretin receptor type 1 (Homo sapiens) (UniProt O43613). Briefly: antagonists of human orexin 1 receptor (OX1R) (AID 485270).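 Further: 0% = agonist challenge alone and 100% = reference antagonist.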 The settings on record: OX1R-expressing cells, FRET antagonist read-out; at 6.6 µM; stronger effect = higher value.
Orexin/Hypocretin receptor type 1 (Homo sapiens), sequence (O43613 whole entry, looked up): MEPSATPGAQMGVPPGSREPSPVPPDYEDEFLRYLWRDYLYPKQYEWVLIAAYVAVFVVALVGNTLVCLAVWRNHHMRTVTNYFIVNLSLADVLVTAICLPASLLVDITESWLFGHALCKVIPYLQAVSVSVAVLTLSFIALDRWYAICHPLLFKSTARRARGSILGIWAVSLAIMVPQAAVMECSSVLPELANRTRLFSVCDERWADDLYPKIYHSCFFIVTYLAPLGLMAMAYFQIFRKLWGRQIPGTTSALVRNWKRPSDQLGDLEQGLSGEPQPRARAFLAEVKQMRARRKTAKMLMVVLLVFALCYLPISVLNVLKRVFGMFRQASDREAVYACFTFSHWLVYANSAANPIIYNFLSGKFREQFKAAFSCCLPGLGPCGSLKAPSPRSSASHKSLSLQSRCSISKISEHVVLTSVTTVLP
What is called inhibition is the change of the read-out against control, counted positive when it falls. Regarding `CCCc1cc(=O)[nH]c(SCC(=O)Nc2ccc(C(=O)Nc3ccccc3OC)cc2)n1`, the inhibition was 14.2%. The value for `COc1ccc(/C=N/NC(=O)c2ccc3c(c2)OCCO3)c(OC)c1` was 22.9%. The value for `CC[C@]12c3[nH]c4ccc(OC)cc4c3CCN1C(=O)C(CC(=O)NCc1ccco1)C[C@@H]2C(=O)N1CCN(C(=O)C2CC2)CC1` (stereo partly specified) was 6.49%; that for `COc1ccc2ccccc2c1/C=N/NC(=O)c1cc(C)[nH]n1` was 39.3%. The value for `COC(=O)c1ccc(NC(=O)Nc2ccc(C)cc2)cc1` was 15.3%. In the case of `N/C(=N\OC(=O)c1ccc2c(c1)OCO2)c1ccc(Br)cc1`, the inhibition is 10.9%.

With `Cc1cccc(-n2ncc3c(=O)[nH]c(SCC(=O)Nc4cc(C)on4)nc32)c1`, the inhibition is 10.5%. For `COc1ccc(NC(=O)N(C)C[C@H]2Oc3ccc(NC(=O)C4CC4)cc3C(=O)N([C@H](C)CO)C[C@@H]2C)cc1`, the inhibition was 9.29%. Next, `CN(C(=O)CSc1nnc(-c2n[nH]c3ccccc23)o1)c1ccccc1`: 91.9% (active); `COC(=O)N/N=C/c1c[n+]([O-])c2ccccc2[n+]1[O-]`: 101% (active); `COc1cc(OC)cc(-c2c(C#Cc3ccsc3)c3cc(-c4ccc(SC)cc4)ccc3n2C)c1`: 7.83%. Next, `CCOc1cc(NC(=S)NCCCOC)c(OCC)cc1NC(=O)c1ccco1`: 11.1%.

Consider `COc1ccccc1N1CC(C(=O)NCCN2C(=O)S/C(=C\c3cccnc3)C2=O)CC1=O` (stereo unspecified), for which the inhibition was 29.4%. The value for `CCOC(=O)C1=CN(Cc2ccc(Br)cc2)S(=O)(=O)N(C)C1C` (stereo unspecified) was 6.18%.

`COc1ccc(C(=O)COC(=O)CN2C(=O)C3CC=CCC3C2=O)c(OC)c1` (stereo unspecified): the inhibition is 0.55%. Next, `COc1cccc(CNS(=O)(=O)c2ccc3c(c2)CC(C)N3C(=O)C2CCC2)c1` (stereo unspecified): 53.7% (active). Regarding `CCOC(=O)Cn1c(O)c(N=NC(=O)CNC(=O)Cc2ccccc2)c2ccccc21`, the inhibition was 38.3% (active).

As to `COc1ccc(Br)cc1CN(C)CC(=O)Nc1cc(Cl)cc(Cl)c1`, the inhibition was 22.9%.

Take `COc1cccc(CNS(=O)(=O)c2ccc3c(c2)CC(C)N3C(C)=O)c1` (stereo unspecified): the inhibition is 19.3%. Take `COC(=O)C1=C(C)N(Cc2ccccc2)C(=NCCCOC(C)C)N[C@H]1c1ccccc1`: the inhibition is 10.8%. Next, `N/C(=N\OC(=O)CCc1ccccc1)c1ccc(Cl)cc1`: 18.5%.

As for `CSCCC1NC(=O)N(CC(=O)Nc2cccc(S(=O)(=O)N3CCCCCC3)c2)C1=O` (stereo unspecified), the inhibition was 12.6%. For `CCOc1ccc(OCC)c(NC(=O)CN(C)S(=O)(=O)c2cccc3nsnc23)c1`, the inhibition was 41.7%. Next, `O=C(NNC(=O)C1CCCC1)c1ccc(F)cc1`: 7.91%; `Cc1ccc(-c2noc(CSc3nnc(-c4ccncc4)n3-c3ccc(F)cc3)n2)cc1`: 13.8%; `C[C@H](CO)N1C[C@H](C)[C@H](CN(C)C(=O)Nc2ccc(C(F)(F)F)cc2)Oc2c(NC(=O)c3ccncc3)cccc2C1=O`: 12.5%. The value for `O=C(O)C1CCCCC1C(=O)N1CCN(S(=O)(=O)c2ccc(F)cc2)CC1` (stereo unspecified) was 7.06%. The value for `O=C(CC(O)(C(F)(F)F)C(F)(F)F)Nc1ccc(Cl)c(Cl)c1` was 68.7% (active); that for `COc1cc(C(=O)OCc2ccc([N+](=O)[O-])cc2)cc(OC)c1OC` was 14.5%; that for `Cn1c(N)c(C(=O)COC(=O)c2ccc3ccccc3c2)c(=O)n(C)c1=O` was 44.9% (active).

As to `COc1cc(/C=C/C(=O)OCC(=O)c2ccccc2)cc(OC)c1OC`, the inhibition is 7.01%. As for `COc1cccc(NC(=O)NCc2ccc(F)cc2)c1`, the inhibition is -5.5%.

Regarding `CCN(CC)c1ccc(NC(=O)c2ccc(Cl)nc2)cc1`, the inhibition is 17.1%. Next, `O=C(/C=C/c1ccco1)Nc1cccc(-c2nc3ccccc3[nH]2)c1`: 86.8% (active); `Cc1ccc(NC(=O)C2CC2)cc1S(=O)(=O)N1CCOCC1`: 5.49%.

`COc1ccc(OCC(=O)NNC(=O)C2CCC2)cc1`: the inhibition is -2.24%. Consider `CC1CCCCC12NC(=O)N(CC(=O)OCc1c(F)cccc1Cl)C2=O` (stereo unspecified), for which the inhibition is 11.8%.

Turning to `O=C(CSc1nnc(-c2ccc([N+](=O)[O-])cc2)o1)Nc1ccccn1`, the inhibition is 20.6%. For the compound `O=C(NCCNc1ccccc1[N+](=O)[O-])c1ccccc1F`, the inhibition was 9.6%. The value for `NS(=O)(=O)c1cccc(NC(=O)COC(=O)c2cc([N+](=O)[O-])ccc2N2CCCC2)c1` was 14.8%.

With `CC1(C)CN(c2ccc(-c3ccnc4ncnn34)cc2)C1=O`, the inhibition is 41.3% (active). The value for `CC(C)(C)OC(=O)C[C@@H]1C/C=C\C[C@@H](CC(=O)N[C@H](CO)Cc2ccccc2)C(=O)NCCOC1=O` was 5.83%; that for `Cc1ccccc1-n1cc(CNC(=O)C2CCC(=O)N(C3CC3)C2)cn1` (stereo unspecified) was 15.2%. Next, `Cn1c(N)c(C(=O)COC(=O)c2cnc(Cl)c(Cl)c2)c(=O)n(C)c1=O`: 6.46%; `Cc1nc2nc(SCC(=O)c3ccccc3)[nH]c2cc1Br`: 9.22%. Next, `CCOc1ccc(/C=C/C(=O)OCC(=O)c2ccccc2OC)cc1OC`: 62.2% (active); `O=C(CC1CCCCC1)NCc1ccccc1`: 7.66%; `O=C(Nc1cccc(S(=O)(=O)N2CCCC2)c1)c1cncc(Br)c1`: -1.91%. As for `O=C(COC(=O)c1cccnc1Cl)NC(=O)NC1CCCCC1`, the inhibition is 0.57%. The value for `CCN1/C(=C\c2ccc3ccccc3[n+]2CC)Sc2cc(C)ccc21` was 69.9% (active).

On to `O=C(CCN1CCCCC1)N=Nc1c(O)[nH]c2ccccc12`, for which the inhibition is 22.5%. Next, `O=C(Nc1ccc(-n2cccn2)cc1)C1CCN(Cc2ccsc2)CC1`: -0.73%; `Cc1onc(NC(=O)c2ccc([N+](=O)[O-])o2)c1Br`: 33.4%; `COc1ccc(CCNC(=O)NS(=O)(=O)c2ccc(C)cc2)cc1OC`: -2.44%.

`COc1cc(OC)c(NC(=O)c2ccc(Br)o2)cc1Cl`: the inhibition was 81.8% (active). For `CCN(CC(=O)NC(C)C)C(=O)c1cc(S(=O)(=O)N2CCCCC2)ccc1N1CCCCC1`, the inhibition was 4.56%. Next, `CCn1c(O)c2ccc(C(=O)N=NC(=O)c3cccnc3)cc2c1O`: 52.5% (active).

`Cc1csc(=O)n1CC(=O)Nc1ccc(S(C)(=O)=O)cc1`: the inhibition is 7.39%.

In the case of `O=C(C1CCCN(S(=O)(=O)c2ccccc2)C1)N1CCN(c2ccc(F)cc2)CC1` (stereo unspecified), the inhibition was 13.8%. In the case of `O=C(CCCNS(=O)(=O)c1cccc2nsnc12)NCCN1CCN(c2ccccc2F)CC1`, the inhibition was 26.2%. Next, `COc1ccc(/C=C/C(=O)OCC(=O)NC2CCCCCC2)cc1OC`: 5.65%; `COc1ccc(CNC(=O)c2c(C)cc(=O)oc2C)cc1OC`: 8.87%. The value for `COc1ccc2[nH]c3c(c2c1)CCN1C(=O)C(CC(=O)NCc2cccc(C(F)(F)F)c2)C[C@H](C(=O)N2CCOCC2)[C@@]31C` (stereo partly specified) was 13%.

`O=C(O)c1ccc(NS(=O)(=O)c2cccc3nsnc23)cc1`: the inhibition is 27.3%.

On to `Cc1ccc(Br)c(NS(=O)(=O)c2cccc(C(=O)N3CCNC(=O)C3)c2)c1`, for which the inhibition is 3.06%.

As to `CC(C)(C)c1cc(C(=O)N/N=C/c2ccc([N+](=O)[O-])s2)n[nH]1`, the inhibition was 56.3% (active). Next, `COc1cccc(CNC(=O)CN2C(=O)NC(Cc3ccccc3)(c3ccccc3)C2=O)c1` (stereo unspecified): 40.8% (active). Next, `C=CC[C@H](CC(=O)NCCO)C(=O)N[C@@H](COC(=O)[C@@H](CC=C)Cc1ccc(F)cc1)Cc1c[nH]c2ccccc12`: 5.23%; `COc1ccccc1-c1nnc(-c2ccc(F)cc2)o1`: 4.73%. Next, `CSc1ncccc1C(=O)NCC(c1ccco1)N1CCCCC1` (stereo unspecified): 1.61%; `CCC(C)c1ccc(NC(=O)COC(=O)C2CCCC2)cc1` (stereo unspecified): 5.25%; `CCC(CO)Oc1cc(NC(=O)c2ccc(Cl)cc2)c2ncn(C(C)C)c2c1` (stereo unspecified): 0.25%.

On to `O=C(O)C1CCN(c2ccc([N+](=O)[O-])cc2[N+](=O)[O-])CC1`, for which the inhibition is 40.7% (active).

Regarding `O=C(c1ccc(S(=O)(=O)NCc2ccco2)cc1)N1CCN(c2ccccc2)CC1`, the inhibition is 11.5%. Next, `O=C(CN1C(=O)NC2(CCCC2)C1=O)Nc1cc(C(F)(F)F)ccc1N1CCOCC1`: 6.5%; `Cc1c(C(=O)OCC(=O)N(CCC#N)c2ccccc2)oc2c1ccc1ccccc12`: 60.1% (active); `CC1CCN(C(=O)COC(=O)c2cc(=O)[nH]c3ccccc23)CC1`: 3.71%. The value for `CC(C)c1ccc(C(=O)OC2CCOC2=O)cc1` (stereo unspecified) was 27.2%; that for `COc1ccc(NC(=O)CS(=O)(=O)c2ccccc2)cc1` was -4.46%.

With `C=CC[C@@H](CC(=O)N[C@H](CO)Cc1ccccc1)C(=O)N[C@H](C)COC(=O)[C@@H](CC=C)Cc1ccc(F)cc1`, the inhibition is 20.2%. The value for `CC1CN(C(=O)c2ccc([N+](=O)[O-])s2)CC(C)O1` (stereo unspecified) was 49.6% (active). In the case of `O=C(Cc1c(F)cccc1Cl)Nc1ncc([N+](=O)[O-])s1`, the inhibition was 43.1% (active). Next, `Cc1cccc(NC(=O)c2sc3nc(N4CCOCC4)c4c(c3c2N)CCCC4)c1`: 4.35%; `O=C(CN1C(=O)NC2(CCOc3ccccc32)C1=O)Nc1cccc([N+](=O)[O-])c1` (stereo unspecified): 7.29%; `O=C(COC(=O)c1ccc(F)c(S(=O)(=O)N2CCOCC2)c1)NCc1ccc2c(c1)OCO2`: 7.1%. Turning to `CC(OC(=O)c1ccc(Cl)cc1O)C(=O)NCCC1=CCCCC1` (stereo unspecified), the inhibition was 5.93%.
